Columns and labels:
Assay in all cases: log2 ratio of Biotin-Ahx-Ub-VS probe labelling (fragment/DMSO); higher = less target engagement (more negative = stronger competition), active = hit call of the paper (q ≤ 0.05, log2 ratio ≤ -1)
Settings in all cases: compound concentration: 200 uM; treatment time: 3 h
USP34 = USP34 (UniProt Q70CQ2)
In short: (§1)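 HEK293T lysate (495 µg per sample, in Tris/CHAPS/IGEPAL buffer with protease inhibitors) was treated in triplicate with fragment at 200 µM or with DMSO for 3 h. It was then treated with Biotin-Ahx-Ub-VS (0.5 µM final) for 1 h. Labelled DUBs were NeutrAvidin-enriched, digested with LysC and trypsin, and run by diaPASEF LC-MS/MS. Spectronaut label-free quantities were global-median-normalised. Values are average log2 ratios fragment/DMSO by unpaired t-test, using proteins with ≥2 unique peptides.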

USP36 = target: T1, USP36 (UniProt Q9P275)
T1 sequence (whole entry): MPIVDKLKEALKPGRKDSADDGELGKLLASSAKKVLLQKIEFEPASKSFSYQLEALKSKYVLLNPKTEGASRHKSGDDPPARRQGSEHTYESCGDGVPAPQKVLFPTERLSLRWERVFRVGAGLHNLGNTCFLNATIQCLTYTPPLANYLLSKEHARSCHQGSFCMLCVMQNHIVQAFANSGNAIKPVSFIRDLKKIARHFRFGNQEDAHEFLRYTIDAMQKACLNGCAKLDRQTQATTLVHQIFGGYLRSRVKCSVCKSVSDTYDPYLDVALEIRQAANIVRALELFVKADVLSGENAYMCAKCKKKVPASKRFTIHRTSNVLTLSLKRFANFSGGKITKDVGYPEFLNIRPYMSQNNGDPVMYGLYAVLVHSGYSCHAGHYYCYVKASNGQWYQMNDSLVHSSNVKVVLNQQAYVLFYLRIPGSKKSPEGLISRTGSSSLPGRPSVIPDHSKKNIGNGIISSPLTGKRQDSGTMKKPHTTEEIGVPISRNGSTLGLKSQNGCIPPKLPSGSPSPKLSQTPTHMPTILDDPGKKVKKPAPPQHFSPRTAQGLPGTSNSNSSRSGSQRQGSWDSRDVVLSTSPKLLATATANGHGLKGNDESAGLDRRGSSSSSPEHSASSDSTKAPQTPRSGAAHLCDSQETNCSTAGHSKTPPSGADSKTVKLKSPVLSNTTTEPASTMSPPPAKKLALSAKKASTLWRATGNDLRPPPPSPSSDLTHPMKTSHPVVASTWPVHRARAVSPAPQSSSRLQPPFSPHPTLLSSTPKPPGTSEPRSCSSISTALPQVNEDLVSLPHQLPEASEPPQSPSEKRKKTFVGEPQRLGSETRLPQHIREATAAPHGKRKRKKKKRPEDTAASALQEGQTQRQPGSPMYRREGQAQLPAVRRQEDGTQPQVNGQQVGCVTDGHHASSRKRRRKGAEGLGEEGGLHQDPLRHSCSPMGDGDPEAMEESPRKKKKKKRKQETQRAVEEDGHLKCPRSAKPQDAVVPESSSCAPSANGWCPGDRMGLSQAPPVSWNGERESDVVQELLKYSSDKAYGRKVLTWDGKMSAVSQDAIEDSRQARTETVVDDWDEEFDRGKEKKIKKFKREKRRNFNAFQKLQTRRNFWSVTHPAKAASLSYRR
In short: as §1

USP38 = target: T2, USP38 (UniProt Q8NB14)
T2 sequence (whole entry): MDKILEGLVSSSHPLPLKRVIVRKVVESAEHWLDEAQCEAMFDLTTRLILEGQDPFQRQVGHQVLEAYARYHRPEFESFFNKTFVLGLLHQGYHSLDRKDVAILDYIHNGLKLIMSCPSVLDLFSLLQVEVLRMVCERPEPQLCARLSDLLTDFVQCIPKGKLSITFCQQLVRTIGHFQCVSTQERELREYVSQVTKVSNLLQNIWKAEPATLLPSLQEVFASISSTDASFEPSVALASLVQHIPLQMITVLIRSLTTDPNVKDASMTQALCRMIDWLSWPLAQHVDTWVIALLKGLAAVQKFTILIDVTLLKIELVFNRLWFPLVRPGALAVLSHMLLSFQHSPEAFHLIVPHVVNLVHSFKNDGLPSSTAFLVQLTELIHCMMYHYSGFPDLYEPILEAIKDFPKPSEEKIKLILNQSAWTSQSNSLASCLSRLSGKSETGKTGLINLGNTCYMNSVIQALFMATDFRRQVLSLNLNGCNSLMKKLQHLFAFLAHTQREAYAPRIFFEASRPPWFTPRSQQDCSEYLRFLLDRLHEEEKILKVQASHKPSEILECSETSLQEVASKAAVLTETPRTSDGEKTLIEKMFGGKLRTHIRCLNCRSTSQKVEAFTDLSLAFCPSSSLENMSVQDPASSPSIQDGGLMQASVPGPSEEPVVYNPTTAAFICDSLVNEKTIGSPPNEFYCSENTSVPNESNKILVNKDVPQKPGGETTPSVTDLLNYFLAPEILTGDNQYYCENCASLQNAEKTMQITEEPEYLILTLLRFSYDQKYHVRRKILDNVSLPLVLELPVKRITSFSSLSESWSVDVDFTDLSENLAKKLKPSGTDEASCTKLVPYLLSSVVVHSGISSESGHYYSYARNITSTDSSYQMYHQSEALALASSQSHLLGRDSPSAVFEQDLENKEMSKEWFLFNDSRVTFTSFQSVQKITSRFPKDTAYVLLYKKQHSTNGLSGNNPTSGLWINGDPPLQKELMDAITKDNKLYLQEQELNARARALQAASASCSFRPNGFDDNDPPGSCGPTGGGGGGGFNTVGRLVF
In short: as §1

USP39 = target: T3, USP39 (UniProt Q53GS9)
T3 sequence (whole entry): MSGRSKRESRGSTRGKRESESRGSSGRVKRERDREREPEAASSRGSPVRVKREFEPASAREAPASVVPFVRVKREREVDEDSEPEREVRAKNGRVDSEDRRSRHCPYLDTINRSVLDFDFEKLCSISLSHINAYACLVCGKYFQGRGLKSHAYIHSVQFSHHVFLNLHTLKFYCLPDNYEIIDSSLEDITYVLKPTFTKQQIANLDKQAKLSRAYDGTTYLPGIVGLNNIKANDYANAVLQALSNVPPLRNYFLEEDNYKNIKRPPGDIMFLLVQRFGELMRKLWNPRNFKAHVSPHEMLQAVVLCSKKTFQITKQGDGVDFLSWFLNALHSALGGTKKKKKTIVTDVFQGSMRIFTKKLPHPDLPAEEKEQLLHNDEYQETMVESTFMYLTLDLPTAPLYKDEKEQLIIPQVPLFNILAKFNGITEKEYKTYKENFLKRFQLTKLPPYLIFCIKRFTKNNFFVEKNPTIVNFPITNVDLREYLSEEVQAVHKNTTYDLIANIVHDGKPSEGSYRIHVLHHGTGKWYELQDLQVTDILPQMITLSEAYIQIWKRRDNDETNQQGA
In short: as §1

USP4 = target: T4, USP4 (UniProt Q13107)
T4 sequence (whole entry): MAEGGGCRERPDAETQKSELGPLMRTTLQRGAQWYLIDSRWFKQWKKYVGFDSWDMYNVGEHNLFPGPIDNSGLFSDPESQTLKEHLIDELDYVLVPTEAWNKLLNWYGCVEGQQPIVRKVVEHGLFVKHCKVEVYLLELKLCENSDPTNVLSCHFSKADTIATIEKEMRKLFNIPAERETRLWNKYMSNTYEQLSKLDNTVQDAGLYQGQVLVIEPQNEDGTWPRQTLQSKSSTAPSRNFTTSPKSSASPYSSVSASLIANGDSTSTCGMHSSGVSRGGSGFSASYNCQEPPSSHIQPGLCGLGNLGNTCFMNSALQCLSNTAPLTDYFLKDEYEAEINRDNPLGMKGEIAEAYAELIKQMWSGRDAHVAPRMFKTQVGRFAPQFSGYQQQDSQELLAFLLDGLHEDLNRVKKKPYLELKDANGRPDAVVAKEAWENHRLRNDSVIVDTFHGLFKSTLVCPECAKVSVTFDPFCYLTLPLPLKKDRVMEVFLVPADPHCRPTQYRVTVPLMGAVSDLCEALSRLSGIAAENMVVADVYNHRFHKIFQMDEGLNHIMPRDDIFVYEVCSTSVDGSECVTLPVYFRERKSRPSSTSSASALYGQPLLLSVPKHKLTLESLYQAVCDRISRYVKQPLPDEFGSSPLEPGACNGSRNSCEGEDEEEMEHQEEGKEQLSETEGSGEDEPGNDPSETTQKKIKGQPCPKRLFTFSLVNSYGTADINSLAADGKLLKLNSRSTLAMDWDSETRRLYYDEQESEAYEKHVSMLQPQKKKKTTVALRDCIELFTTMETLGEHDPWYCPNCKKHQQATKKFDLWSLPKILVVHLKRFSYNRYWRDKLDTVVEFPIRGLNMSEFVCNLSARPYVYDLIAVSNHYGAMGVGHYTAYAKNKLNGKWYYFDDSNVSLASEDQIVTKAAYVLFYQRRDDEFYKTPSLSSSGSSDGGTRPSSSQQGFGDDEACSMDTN
In short: as §1

Measured: log2 ratio of Biotin-Ahx-Ub-VS probe labelling

Sequence of USP34 (Q70CQ2 whole entry, the tested form may be a part): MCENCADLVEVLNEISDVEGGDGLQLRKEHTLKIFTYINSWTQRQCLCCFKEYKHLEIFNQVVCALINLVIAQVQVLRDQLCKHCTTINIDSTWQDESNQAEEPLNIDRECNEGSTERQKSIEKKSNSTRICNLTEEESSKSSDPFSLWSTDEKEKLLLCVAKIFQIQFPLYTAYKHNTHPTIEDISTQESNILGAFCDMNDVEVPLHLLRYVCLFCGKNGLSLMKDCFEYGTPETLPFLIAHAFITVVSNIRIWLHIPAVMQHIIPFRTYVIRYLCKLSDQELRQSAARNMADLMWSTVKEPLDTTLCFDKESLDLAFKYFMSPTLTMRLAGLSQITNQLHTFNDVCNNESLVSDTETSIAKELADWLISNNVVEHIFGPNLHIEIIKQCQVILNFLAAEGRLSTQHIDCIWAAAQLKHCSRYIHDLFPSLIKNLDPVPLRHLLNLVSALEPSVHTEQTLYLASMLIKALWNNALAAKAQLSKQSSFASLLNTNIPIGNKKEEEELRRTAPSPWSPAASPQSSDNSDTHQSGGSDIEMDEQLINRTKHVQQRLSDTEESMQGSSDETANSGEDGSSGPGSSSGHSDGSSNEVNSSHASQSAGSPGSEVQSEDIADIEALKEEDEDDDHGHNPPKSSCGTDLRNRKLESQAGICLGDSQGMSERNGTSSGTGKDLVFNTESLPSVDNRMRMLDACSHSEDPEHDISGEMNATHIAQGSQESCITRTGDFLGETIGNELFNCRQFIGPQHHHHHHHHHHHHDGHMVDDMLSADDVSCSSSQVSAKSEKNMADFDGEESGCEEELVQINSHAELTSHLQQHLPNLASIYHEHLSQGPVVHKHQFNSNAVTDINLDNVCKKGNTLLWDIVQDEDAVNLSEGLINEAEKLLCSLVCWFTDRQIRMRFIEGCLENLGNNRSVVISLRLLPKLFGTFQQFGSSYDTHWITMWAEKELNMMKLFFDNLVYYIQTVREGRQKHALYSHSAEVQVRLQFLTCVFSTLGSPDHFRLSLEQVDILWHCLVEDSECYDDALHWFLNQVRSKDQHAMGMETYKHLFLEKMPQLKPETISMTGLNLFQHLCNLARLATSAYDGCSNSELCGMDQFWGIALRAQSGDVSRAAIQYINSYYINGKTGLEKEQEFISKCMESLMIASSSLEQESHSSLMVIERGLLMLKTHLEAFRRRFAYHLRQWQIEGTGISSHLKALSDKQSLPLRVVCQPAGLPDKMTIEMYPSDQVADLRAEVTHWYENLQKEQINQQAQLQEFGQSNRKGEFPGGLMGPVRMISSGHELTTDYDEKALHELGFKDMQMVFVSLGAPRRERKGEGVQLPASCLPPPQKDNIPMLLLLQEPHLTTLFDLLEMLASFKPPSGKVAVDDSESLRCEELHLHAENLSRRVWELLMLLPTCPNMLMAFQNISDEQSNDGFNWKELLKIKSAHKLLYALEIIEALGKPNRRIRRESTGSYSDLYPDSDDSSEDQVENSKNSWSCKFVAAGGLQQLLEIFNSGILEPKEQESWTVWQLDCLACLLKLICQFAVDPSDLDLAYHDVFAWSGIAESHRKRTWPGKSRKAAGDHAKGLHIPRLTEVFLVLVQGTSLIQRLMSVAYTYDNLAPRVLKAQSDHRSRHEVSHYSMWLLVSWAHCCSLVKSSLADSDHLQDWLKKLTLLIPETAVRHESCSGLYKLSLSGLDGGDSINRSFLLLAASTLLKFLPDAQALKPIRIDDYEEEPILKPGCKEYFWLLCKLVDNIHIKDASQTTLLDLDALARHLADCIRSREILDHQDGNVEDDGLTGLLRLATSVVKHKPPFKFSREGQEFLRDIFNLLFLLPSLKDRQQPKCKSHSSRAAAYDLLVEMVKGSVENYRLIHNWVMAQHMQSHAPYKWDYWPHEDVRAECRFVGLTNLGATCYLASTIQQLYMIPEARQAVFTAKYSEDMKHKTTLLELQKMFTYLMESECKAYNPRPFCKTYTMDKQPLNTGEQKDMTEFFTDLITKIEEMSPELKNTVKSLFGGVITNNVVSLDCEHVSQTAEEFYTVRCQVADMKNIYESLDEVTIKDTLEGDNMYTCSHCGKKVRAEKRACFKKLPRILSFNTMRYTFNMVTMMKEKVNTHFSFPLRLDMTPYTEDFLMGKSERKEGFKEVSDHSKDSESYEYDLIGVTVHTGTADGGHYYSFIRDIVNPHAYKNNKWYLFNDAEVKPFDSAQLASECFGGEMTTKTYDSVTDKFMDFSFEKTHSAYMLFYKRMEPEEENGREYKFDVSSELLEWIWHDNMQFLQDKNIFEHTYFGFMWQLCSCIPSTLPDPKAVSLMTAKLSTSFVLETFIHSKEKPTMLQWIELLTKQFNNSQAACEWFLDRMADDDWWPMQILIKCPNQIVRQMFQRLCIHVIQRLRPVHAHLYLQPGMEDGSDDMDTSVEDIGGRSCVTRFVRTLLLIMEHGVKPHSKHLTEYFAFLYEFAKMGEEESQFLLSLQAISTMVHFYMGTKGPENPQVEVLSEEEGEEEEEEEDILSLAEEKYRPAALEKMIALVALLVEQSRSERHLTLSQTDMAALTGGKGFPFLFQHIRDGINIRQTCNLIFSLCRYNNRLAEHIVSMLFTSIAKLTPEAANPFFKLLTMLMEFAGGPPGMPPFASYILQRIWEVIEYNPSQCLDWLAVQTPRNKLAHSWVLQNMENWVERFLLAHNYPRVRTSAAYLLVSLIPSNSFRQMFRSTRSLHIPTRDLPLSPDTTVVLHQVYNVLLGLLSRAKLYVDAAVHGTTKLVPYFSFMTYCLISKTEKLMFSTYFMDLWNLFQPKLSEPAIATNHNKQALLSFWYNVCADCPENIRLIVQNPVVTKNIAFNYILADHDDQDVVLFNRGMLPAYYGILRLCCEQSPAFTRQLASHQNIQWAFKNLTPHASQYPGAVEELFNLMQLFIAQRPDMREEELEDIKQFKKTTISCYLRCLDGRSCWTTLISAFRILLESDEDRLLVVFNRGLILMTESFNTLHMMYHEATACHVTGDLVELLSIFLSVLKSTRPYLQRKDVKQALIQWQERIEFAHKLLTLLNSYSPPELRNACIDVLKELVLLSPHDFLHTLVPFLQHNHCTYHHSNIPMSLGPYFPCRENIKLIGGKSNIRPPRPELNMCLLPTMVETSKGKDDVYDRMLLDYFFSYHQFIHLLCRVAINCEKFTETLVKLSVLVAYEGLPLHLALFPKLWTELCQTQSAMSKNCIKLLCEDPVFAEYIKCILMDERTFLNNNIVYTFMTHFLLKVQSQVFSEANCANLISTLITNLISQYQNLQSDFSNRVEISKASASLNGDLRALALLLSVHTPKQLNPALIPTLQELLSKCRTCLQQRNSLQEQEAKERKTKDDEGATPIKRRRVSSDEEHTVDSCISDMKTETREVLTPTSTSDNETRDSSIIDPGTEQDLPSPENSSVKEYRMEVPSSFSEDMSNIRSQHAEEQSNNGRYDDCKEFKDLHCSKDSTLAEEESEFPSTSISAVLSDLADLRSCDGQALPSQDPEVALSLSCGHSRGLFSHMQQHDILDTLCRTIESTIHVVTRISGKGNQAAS

O=C(CCl)N1CCC(OCc2ccccc2F)CC1
inactive: USP34 -0.138 | USP36 0.169 | USP38 0.211 | USP39 0.264 | USP4 -0.121
